From PubChem BioAssay
Measured potencies and affinities stand elsewhere. The source made the active and inactive calls. The limit is not given here; nearly all actives have IC50 up to about 0.98 µM.

The molecules below were run against Calcium-dependent protein kinase 1 (Plasmodium falciparum (isolate 3D7)) (UniProt P62344) (assay: PfCDPK1 kinase inhibitors, biochemical, TCAMS library (AID 1159585;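 also: inhibitors leave more ATP so luminescence rises with inhibition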)). Conditions: recombinant PfCDPK1, Kinase-Glo ATP depletion luminescence.
Chain of Calcium-dependent protein kinase 1 (Plasmodium falciparum (isolate 3D7)) (P62344 whole entry, looked up): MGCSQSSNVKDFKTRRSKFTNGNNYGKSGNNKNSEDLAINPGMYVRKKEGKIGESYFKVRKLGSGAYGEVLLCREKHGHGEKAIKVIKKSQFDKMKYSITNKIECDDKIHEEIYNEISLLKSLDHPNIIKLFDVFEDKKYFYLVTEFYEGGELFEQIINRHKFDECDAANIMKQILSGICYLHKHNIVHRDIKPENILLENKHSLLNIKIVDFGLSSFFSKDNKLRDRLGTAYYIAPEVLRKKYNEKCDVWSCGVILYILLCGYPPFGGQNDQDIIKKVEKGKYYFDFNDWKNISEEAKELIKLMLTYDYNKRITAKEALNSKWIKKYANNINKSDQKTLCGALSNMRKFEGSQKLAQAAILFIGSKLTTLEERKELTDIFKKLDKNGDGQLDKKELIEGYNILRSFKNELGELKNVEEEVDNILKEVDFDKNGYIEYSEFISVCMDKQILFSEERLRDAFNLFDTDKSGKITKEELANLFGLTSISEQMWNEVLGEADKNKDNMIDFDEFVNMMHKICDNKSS

outcome, inactive:
CC(C)c1ccc(NC(=O)Nc2ccc(CCNCCCc3ccccc3)cc2)cc1
CC(C)NCc1cccc(-c2cccc(NC(=O)c3cccc(Cl)c3)c2)c1
CC[C@@H]([C@@H](Cc1cc2ccccc2s1)C(=O)N[C@@H](CCCCNC(=O)OCc1ccccc1)C(=O)Nc1ccccn1)N(O)C=O
Cc1cccc2[nH]c(-c3cccc(-c4ccc(NC(=O)Nc5ccc(F)c(F)c5F)cc4)c3)nc12
C=CCNC(=O)CCCN=C(N)N
O=C(Nc1cccc(F)c1)c1ccc(C(=O)NC2CCN(CC3CCCCC3)CC2)cc1
COc1ccc(CCCc2nc(N)nc(N)c2-c2ccc(Cl)cc2)cc1
CN1CCN(CCCN(Cc2cccc(-c3ccc(CNCCc4ccccc4)cc3)c2)C(=O)c2cccs2)CC1
O=C(Nc1cccc(CN2CCN(C(=O)c3cccc(Cl)c3)CC2)c1)c1ccco1
CN1CCN(c2cccc(-c3nnc(-c4ccc(OCC(=O)NCc5ccc(C(F)(F)F)cc5)c([N+](=O)[O-])c4)o3)c2)CC1
CCn1c(-c2cc(C)on2)nc2cnc(Oc3ccc(C(=O)N4CC(=O)N(C)C4C(C)(C)C)cc3)cc21 (stereo not given)
O=C(NCCCCCCNCc1ccc(-c2ccccc2)cc1)Nc1ccc(Cl)c(Cl)c1
O=C(Nc1ccc(Oc2cccnc2)cc1)C1CCN(Cc2cc(Cl)ccc2O)CC1
CN1Cc2cc(NC(=O)/C=C/c3ccccc3Cl)ccc2C(C)(C)C1
COc1ccc2c(NN=C(C)c3ccccn3)cc(C)nc2c1
